Data: PubChem BioAssay (Tox21)
A number with no mark means an inactive call. Records with an inconclusive call do not appear. Entries that show only a call come without a potency. The source made the active and inactive calls. Unless noted, calls follow the shape of the dose curve; as a rule, active = well fitted curve in the direction sought with a large enough effect in the repeat runs; inconclusive = weak or mixed curves; inactive = no such curve, though single readings can be large; an effect the other way counts as inactive or inconclusive.

Tests used:
[1] = qHTS assay to identify small molecule antagonists of the estrogen related receptor signaling pathway with the pleiotropic PPARgamma coactivator (PGC) from Tox21 10K library - cell viability counter screen (AID 1224840; active = well fitted cell-killing curve with a large enough effect in the repeat runs, not every such curve was filed as active; also: nearly all actives have a fitted effect of over 40% in size; also: potency is read from the fitted curve at half-maximal effect)
Method in brief: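 Counter-screen for cytotoxicity: after 17.5 h compound exposure at 37 C, CellTiter-Fluor reagent added to PGC/ERR cells for 30 min and fluorescence read. Cells were seeded at 2,000 per well 6 h before dosing.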

[2] = qHTS assay to identify small molecule antagonists of the estrogen related receptor signaling pathway with the pleiotropic PPARgamma coactivator (PGC) from Tox21 10K library (AID 1224841; call rule not given here; also: actives are mostly falling curves and most rising ones were filed inactive; nearly all actives have a fitted effect of over 50% in size; also: potency is read from the fitted curve at half-maximal effect)
Method in brief: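 Luminescence (One-Glo, 30 min at room temperature) after 18 h compound treatment at 37 C of PGC/ERR reporter cells plated at 2,000 cells/well and settled 6 h beforehand.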

[3] = qHTS assay to identify small molecule agonists of the estrogen related receptor signaling pathway with the pleiotropic PPARgamma coactivator (PGC) from Tox21 10K library (AID 1224842); also: nearly all actives have a fitted effect of over 15% in size
Method in brief: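 Luminescence from One-Glo (30 min, room temperature) measured after PGC/ERR cells had 18 h at 37 C with pinned compound (23 nL in DMSO). Cells had been seeded at 2,000 per well and pre-incubated 6 h.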

[4] = qHTS assay to identify small molecule agonists of H2AX (AID 1224845; active = well fitted activation curve with a large enough effect in the signal ratio in the repeat runs, not every such curve was filed as active; the % refers to the signal ratio; also: potency is read from the fitted curve at half-maximal effect)
Method in brief: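 Phospho-H2AX Ser139 measured by HTRF (ex 320 nm; em 665 and 620 nm) after 24 hr antibody incubation. Compounds, 15 concentrations, 0.76% DMSO, were applied to CHO-K1 cells for 3hr at 37C before lysis.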

[5] = qHTS assay to identify small molecule agonists of H2AX - cell viability counter screen (AID 1224847; calls by dose curve; also: nearly all actives have a fitted effect of over 30% in size; also: potency is read from the fitted curve at half-maximal effect)
Method in brief: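 After overnight plating of 1000 CHO-K1 cells per well, a 15-concentration compound series was applied for 3 hr at 37C. Luminescence from CellTiter-Glo, read following 30 min at room temperature, reflected cell viability.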

[6] = qHTS assay to identify small molecule antagonists of the estrogen related receptor (ERR) signaling pathway from Tox21 library (AID 1224848); also: nearly all actives have a fitted effect of over 50% in size; also: potency is read from the fitted curve at half-maximal effect
Method in brief: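 ERR cell line, 2,000 cells/well. 6 h settle, then compound (DMSO) added; 18 h at 37 C; ONE-Glo luminescence after 30 min RT.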

[7] = qHTS assay to identify small molecule agonists of the estrogen related receptor (ERR) signaling pathway from Tox21 library (AID 1224849; calls by dose curve; also: nearly all actives have a fitted effect of over 15% in size); details: ERR reporter cell line, ONE-Glo luciferase, 18 h; at 92.4 µM (top of the series) unless noted
Method in brief: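 Luminescent agonist read-out (One-Glo, 30-minute room-temperature incubation) following 18-hour compound treatment at 37 C of the ERR cell line, which had been plated 6 hours before dosing.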

[8] = qHTS RealTime-Glo MT Cell Viability Assay in HepG2 cells - 24 hour (AID 1224867); also: nearly all actives have a fitted effect of over 50% in size; also: potency is read from the fitted curve at half-maximal effect
Method in brief: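 Compound treatment began 5 h after plating HepG2 cells (600/well) with NanoLuc luciferase and prosubstrate. Plates stayed at 37 C for 40 h; luminescence was captured at six time points, 0 h through 40 h.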

[9] = A CellTox Green Cytotoxicity Assay to monitor cytotoxicity in HEK293 cells - 0 hour (AID 1224869); also: nearly all actives have a fitted effect of over 50% in size
Method in brief: (§1)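 Fluorescence from a DNA-binding dye excluded by viable cells was measured repeatedly in the same HEK293 wells (600 cells/well) during continuous compound exposure at 37 C. Each assay gives one read point: 0, 8, 16, 24, 32 or 40 h.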

[10] = qHTS RealTime-Glo MT Cell Viability Assay in HepG2 cells - 40 hour (AID 1224870); also: nearly all actives have a fitted effect of over 50% in size; also: potency is read from the fitted curve at half-maximal effect
Method in brief: (§2)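 Real-time viability: cells seeded at 600 per well together with NanoLuc and cell-permeant prosubstrate, compounds added after 5 h incubation. Luminescence tracked at 0, 8, 16, 24, 32 and 40 h of exposure.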

[11] = A CellTox Green Cytotoxicity Assay to monitor cytotoxicity in HEK293 cells - 40 hour (AID 1224871); also: nearly all actives have a fitted effect of over 45% in size; also: potency is read from the fitted curve at half-maximal effect
Method in brief: as §1

[12] = qHTS RealTime-Glo MT Cell Viability Assay in HEK293 cells - 16 hour (AID 1224872); also: nearly all actives have a fitted effect of over 50% in size; also: potency is read from the fitted curve at half-maximal effect
Method in brief: (§3)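 Quantitative high-throughput screen of the Tox21 10K library in HEK293: cells and RealTime-Glo reagents plated together, compound added at 5 h, luminescence monitored through 40 h at 37 C.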

[13] = qHTS RealTime-Glo MT Cell Viability Assay in HepG2 cells - 8 hour (AID 1224873); also: nearly all actives have a fitted effect of over 55% in size; also: potency is read from the fitted curve at half-maximal effect
Method in brief: as §2

[14] = target: Nuclear receptor subfamily 1 group I member 3 (Homo sapiens) (UniProt Q14994); experiment: qHTS assay to identify small molecule agonists of the constitutive androstane receptor (CAR) signaling pathway (AID 1224839); also: nearly all actives have a fitted effect of over 15% in size; also: potency is read from the fitted curve at half-maximal effect;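 as to activation: HepG2 cells stably carrying human CAR and a CYP2B6 luciferase reporter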
Chain of Nuclear receptor subfamily 1 group I member 3 (Homo sapiens) (Q14994 whole entry, looked up): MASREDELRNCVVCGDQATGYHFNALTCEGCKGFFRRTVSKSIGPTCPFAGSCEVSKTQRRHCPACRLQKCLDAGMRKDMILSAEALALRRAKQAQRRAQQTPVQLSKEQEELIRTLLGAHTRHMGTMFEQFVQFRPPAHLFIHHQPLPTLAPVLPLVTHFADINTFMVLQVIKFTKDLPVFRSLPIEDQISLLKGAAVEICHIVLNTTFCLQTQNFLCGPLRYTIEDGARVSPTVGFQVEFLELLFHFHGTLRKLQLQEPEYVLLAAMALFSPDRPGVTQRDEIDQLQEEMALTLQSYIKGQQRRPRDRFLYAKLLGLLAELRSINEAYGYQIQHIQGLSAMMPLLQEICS
Method in brief: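 Using human hepatoma HepG2 cells engineered with hCAR and a CYP2B6-2.2kb reporter, 15-concentration compound series were incubated 24 h alongside PK11195 at 0.75 uM final, with luminescence quantified afterwards.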

[15] = qHTS assay to identify small molecule agonists of the hypoxia (HIF-1) signaling pathway (AID 1224846; active = well fitted activation curve with a large enough effect in the signal ratio in the repeat runs, not every such curve was filed as active; the % refers to the signal ratio)
Method in brief: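 Compounds added to ME-180 cells carrying hypoxia-response-element beta-lactamase reporter (0.5% dialyzed FBS, 5 h preplating), 17 h at 37C; agonist activity detected by CCF4-AM B/G FRET read-out.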

[16] = qHTS RealTime-Glo MT Cell Viability Assay in HEK293 cells - 32 hour (AID 1224868); also: nearly all actives have a fitted effect of over 50% in size; also: potency is read from the fitted curve at half-maximal effect
Method in brief: as §3

[17] = qHTS RealTime-Glo MT Cell Viability Assay in HEK293 cells - 40 hour (AID 1224874); details: RealTime-Glo luminescence; max response: active compounds read low; also: nearly all actives have a fitted effect of over 50% in size; also: potency is read from the fitted curve at half-maximal effect
Method in brief: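 Luminescence, which tracks viable cell number through reduction of the prosubstrate to a NanoLuc substrate, was read over continuous 37 C culture. Cells (600/well) were premixed with reagent and rested 5 h before 23 nL of compound in DMSO was pinned.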

[18] = target: Thyrotropin receptor (Homo sapiens) (UniProt P16473); experiment: qHTS assay to identify small molecule agonists of the thyroid stimulating hormone receptor (TSHR) signaling pathway (AID 1224843; calls by dose curve; also: nearly all actives have a fitted effect of over 45% in size; also: potency is read from the fitted curve at half-maximal effect)
Chain of Thyrotropin receptor (Homo sapiens) (P16473 whole entry, looked up): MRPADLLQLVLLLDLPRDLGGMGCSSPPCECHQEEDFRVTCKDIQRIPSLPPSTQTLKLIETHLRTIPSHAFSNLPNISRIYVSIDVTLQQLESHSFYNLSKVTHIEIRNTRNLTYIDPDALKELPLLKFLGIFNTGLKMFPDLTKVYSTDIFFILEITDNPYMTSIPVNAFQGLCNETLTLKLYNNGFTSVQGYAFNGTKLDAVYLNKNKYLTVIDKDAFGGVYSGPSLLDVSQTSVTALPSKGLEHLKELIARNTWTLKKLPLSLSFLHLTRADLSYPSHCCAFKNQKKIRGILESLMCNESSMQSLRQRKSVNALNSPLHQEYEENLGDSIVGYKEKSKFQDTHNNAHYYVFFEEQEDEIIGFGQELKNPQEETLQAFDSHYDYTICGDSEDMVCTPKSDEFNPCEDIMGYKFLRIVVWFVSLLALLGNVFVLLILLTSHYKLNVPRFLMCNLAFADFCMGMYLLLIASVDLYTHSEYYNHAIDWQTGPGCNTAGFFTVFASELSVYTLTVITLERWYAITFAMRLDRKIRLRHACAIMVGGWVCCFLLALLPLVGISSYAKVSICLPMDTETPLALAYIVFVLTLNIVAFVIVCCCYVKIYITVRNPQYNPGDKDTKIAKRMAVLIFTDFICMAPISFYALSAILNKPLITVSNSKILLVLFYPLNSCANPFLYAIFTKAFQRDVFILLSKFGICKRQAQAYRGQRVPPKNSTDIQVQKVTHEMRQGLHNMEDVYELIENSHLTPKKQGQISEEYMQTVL
Method in brief: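 A cell-based cAMP HTRF format was run in TSHR-transfected HEK293 cells, 800 per well. Treatment: 30 min, room temperature. Detection: 1 h with labelled cAMP and anti-cAMP cryptate. Concentration-response over 15 points, three replicates.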

[19] = qHTS assay to identify small molecule agonists of the hypoxia (HIF-1) signaling pathway - cell viability counter screen (AID 1224844; calls by dose curve; also: nearly all actives have a fitted effect of over 50% in size; also: potency is read from the fitted curve at half-maximal effect)
Method in brief: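 Cytotoxicity measured by CellTiter-Glo ATP luminescence in the wells also read for beta-lactamase signal. Cells were HRE-bla ME-180 (2,000/well, 0.5% dialyzed FBS), exposed to compounds for 17 h at 37C.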

Structure (SMILES) | Potency [1] | Potency [2] | Potency [3] | Potency [4] | Potency [5] | Potency [6] | activity change, positive = activation [7] | Potency [8] | Potency [9] | Potency [10] | Potency [11] | Potency [12] | Potency [13] | Potency [14] | Potency [15] | Potency [16] | max response [17] | Potency [18] | Potency [19] | Potency [17]
Oc1ccc(Cl)cc1C1CCCC1 | inactive | inactive | inactive | inactive | 56.6 µM (active) | inactive | 6.21% | inactive | inactive | inactive | 49 µM (active) | 24.5 µM (active) | inactive | – | – | – | – | – | – | –
C=CC(C)(C)O | – | – | – | – | inactive | – | – | inactive | inactive | inactive | inactive | inactive | inactive | inactive | inactive | inactive | 6.97% | – | – | –
O[Si](c1ccccc1)(c1ccccc1)c1ccccc1 | – | 68.6 µM (active) | inactive | – | 101 µM (active) | – | -39.7% | inactive | inactive | inactive | inactive | – | inactive | 30.6 µM (active) | inactive | 38.9 µM (active) | – | 48.6 µM (active) | inactive | –
C=C(C)CCO | inactive | – | – | inactive | inactive | – | – | inactive | inactive | inactive | inactive | inactive | – | – | inactive | inactive | 1.14% | inactive | inactive | –
O=C(Nc1ccccc1)c1cc(Cl)ccc1O | 17.2 µM (active) | – | inactive | inactive | 25.3 µM (active) | – | -16.2% | – | inactive | 49 µM (active) | – | – | inactive | – | – | – | – | inactive | inactive | 21.9 µM (active)
COCCC(=O)OC | – | – | – | – | inactive | – | – | inactive | inactive | inactive | inactive | inactive | inactive | inactive | inactive | inactive | 1.08% | inactive | inactive | –
CCOC(=O)C1=NN(c2ccc(Cl)cc2Cl)C(C)(C(=O)OCC)C1 (centres undefined) | inactive | – | inactive | inactive | 113 µM (active) | 48.6 µM (active) | -36.6% | inactive | inactive | inactive | inactive | – | – | – | inactive | – | – | – | – | –
CN(C)CCOc1ccc(/C(=C(/CCCl)c2ccccc2)c2ccccc2)cc1 | – | – | inactive | – | 94.3 µM (active) | 51 µM (active) | -52.6% | 40.9 µM (active) | inactive | 40.9 µM (active) | 45.8 µM (active) | 36.4 µM (active) | 36.4 µM (active) | inactive | – | 36.4 µM (active) | – | inactive | 40.9 µM (active) | 40.9 µM (active)
c1ccc(C[P+](c2ccccc2)(c2ccccc2)c2ccccc2)cc1 | – | 3.44 µM (active) | inactive | – | 101 µM (active) | 1.72 µM (active) | -56.8% | inactive | inactive | inactive | 4.9 µM (active) | – | inactive | inactive | – | 1.55 µM (active) | – | – | inactive | 1.38 µM (active)
c1ccc(-c2ccc(C(c3ccccc3)n3ccnc3)cc2)cc1 (centres undefined) | inactive | 29.8 µM (active) | inactive | – | – | 23.7 µM (active) | -54.4% [at 42.5 µM] | inactive | inactive | inactive | inactive | – | inactive | – | – | 30.1 µM (active) | – | inactive | inactive | –
C=C(C)C1CCC(C)CC1O (centres undefined) | inactive | – | – | inactive | inactive | – | – | inactive | inactive | inactive | inactive | inactive | inactive | – | inactive | inactive | 5.16% | inactive | inactive | –
CCC(=O)OC/C=C(\C)CCC=C(C)C | inactive | – | – | inactive | inactive | – | – | inactive | inactive | inactive | inactive | inactive | inactive | – | inactive | inactive | -0.115% | inactive | inactive | –
O=C1CCC(=O)N1 | inactive | inactive | inactive | inactive | inactive | inactive | 0.296% | inactive | inactive | inactive | inactive | – | inactive | – | inactive | – | – | inactive | inactive | –
C1CCSC1 | inactive | – | inactive | – | inactive | inactive | 0.687% | inactive | inactive | inactive | inactive | – | – | – | inactive | – | – | inactive | inactive | –
Cc1ccc(S(=O)(=O)C(I)I)cc1 | – | – | inactive | 16 µM (active) | 22.5 µM (active) | 61.1 µM (active) | -77.2% | 11 µM (active) | inactive | 12.3 µM (active) | 19.5 µM (active) | 15.5 µM (active) | 12.3 µM (active) | inactive | – | 12.3 µM (active) | – | 3.06 µM (active) | 13.8 µM (active) | 8.71 µM (active)
